Consider seven sequences from publication PMC7862700, “An all-to-all approach to the identification of sequence-specific readers for epigenetic DNA modifications on cytosine”.

Holding throughout (assay): DAPPL (digital affinity profiling via proximity ligation, sequencing); 10 mM Tris-HCl pH 7.5, 50 mM NaCl, 1 mM DTT, 4% glycerol, room temperature, 30 min; GST-TFs on glutathione beads, 16-mer random dsDNA library, 0.1% formaldehyde crosslink after washing; high values mean tight binding
One assay concerns the target T1, FEV (Homo sapiens, UniProt Q99581 1-238).
T1 sequence: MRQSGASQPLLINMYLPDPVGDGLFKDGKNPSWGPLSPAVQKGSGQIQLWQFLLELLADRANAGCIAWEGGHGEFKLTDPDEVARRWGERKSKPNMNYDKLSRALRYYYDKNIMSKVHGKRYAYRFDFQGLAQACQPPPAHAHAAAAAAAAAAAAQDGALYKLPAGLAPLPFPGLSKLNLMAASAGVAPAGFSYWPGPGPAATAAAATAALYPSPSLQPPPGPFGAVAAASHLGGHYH
The conditions noted are these: protein: recombinant; tags: N-terminal GST; dsDNA, one strand shown. In outline:
(§1)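 Yeast served to express human transcription factors as GST fusions, which were then captured on glutathione beads and labelled with DNA barcodes. Pooled with a tag-only sample, they were incubated with 200 nmole of a 16-mer random double-stranded DNA library for 30 min at room temperature in Tris/NaCl/DTT/glycerol buffer, washed, crosslinked with 0.1% formaldehyde, ligated by proximity, amplified by PCR and sequenced. Dividing each hexamer's read frequency for a factor by its frequency for the tag-only sample gives the binding signal.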

The next assay addresses ETV5 (Homo sapiens, UniProt P41161 1-510). To be noted: protein: recombinant; tags: N-terminal GST; dsDNA, one strand shown. The essentials: as §1
For another assay, the target named is HSF1 (Homo sapiens, UniProt Q00613 1-529). The conditions noted are these: protein: recombinant; tags: N-terminal GST; chain copies: 3; dsDNA, one strand shown. In outline: as §1
Chain of HSF1 (Q00613 whole entry): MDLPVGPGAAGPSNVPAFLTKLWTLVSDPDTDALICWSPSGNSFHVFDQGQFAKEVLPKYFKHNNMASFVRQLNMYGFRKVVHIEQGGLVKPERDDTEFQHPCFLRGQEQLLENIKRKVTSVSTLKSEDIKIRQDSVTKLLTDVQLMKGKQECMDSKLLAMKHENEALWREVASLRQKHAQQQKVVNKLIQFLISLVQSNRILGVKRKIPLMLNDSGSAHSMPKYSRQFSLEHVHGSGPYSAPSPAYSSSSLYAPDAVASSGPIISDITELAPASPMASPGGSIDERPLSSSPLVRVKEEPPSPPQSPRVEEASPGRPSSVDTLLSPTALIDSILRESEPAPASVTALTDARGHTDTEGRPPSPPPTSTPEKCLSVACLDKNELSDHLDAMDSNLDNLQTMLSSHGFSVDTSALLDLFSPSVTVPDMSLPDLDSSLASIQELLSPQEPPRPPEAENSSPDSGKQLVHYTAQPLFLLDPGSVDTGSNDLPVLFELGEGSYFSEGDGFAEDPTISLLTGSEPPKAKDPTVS
The next assay deals with T2, SPIC (Homo sapiens, UniProt Q8N5J4 1-248).
T2 sequence: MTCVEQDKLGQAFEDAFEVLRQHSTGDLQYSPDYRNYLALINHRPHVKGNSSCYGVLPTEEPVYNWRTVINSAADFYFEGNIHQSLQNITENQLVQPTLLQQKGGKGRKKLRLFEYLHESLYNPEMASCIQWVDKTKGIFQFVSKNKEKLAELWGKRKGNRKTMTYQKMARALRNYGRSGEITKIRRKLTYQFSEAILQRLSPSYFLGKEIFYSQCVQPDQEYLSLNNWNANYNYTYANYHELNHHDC
The conditions noted are these: protein: recombinant; tags: N-terminal GST; dsDNA, one strand shown. In outline: as §1

Another assay has as its target ELF4 (Homo sapiens, UniProt Q99607 1-663). The conditions noted are these: protein: recombinant; tags: N-terminal GST; dsDNA, one strand shown. In outline: as §1
In a further assay the target is T3, ELK4 (Homo sapiens, UniProt P28324-2 1-405).
T3 sequence: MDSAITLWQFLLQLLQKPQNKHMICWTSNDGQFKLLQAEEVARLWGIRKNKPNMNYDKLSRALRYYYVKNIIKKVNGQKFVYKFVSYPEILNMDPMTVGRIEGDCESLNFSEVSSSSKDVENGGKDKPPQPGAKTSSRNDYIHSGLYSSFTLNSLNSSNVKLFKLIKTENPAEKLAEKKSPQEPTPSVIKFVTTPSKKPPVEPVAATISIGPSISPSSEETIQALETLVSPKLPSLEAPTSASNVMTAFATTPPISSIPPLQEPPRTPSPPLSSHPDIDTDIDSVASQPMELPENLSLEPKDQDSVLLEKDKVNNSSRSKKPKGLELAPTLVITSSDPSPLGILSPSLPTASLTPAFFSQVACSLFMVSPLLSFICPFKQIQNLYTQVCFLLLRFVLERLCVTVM
The conditions noted are these: protein: recombinant; tags: N-terminal GST; dsDNA, one strand shown. In outline: as §1

For another assay, the target named is T4, ETV2 (Homo sapiens, UniProt O00321 1-342).
T4 sequence: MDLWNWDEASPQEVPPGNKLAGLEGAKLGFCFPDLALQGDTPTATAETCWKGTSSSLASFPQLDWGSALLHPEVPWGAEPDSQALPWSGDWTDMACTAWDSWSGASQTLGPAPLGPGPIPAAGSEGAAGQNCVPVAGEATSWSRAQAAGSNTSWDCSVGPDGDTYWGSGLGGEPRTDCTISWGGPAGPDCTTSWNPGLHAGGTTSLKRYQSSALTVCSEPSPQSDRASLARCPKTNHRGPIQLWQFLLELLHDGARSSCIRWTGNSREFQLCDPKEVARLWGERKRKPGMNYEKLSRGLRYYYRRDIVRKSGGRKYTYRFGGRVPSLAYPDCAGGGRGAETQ
The conditions noted are these: protein: recombinant; tags: N-terminal GST; dsDNA, one strand shown. In outline:
as §1

The target of the next assay is T5, ELF3 (Homo sapiens, UniProt P78545 1-371).
T5 sequence: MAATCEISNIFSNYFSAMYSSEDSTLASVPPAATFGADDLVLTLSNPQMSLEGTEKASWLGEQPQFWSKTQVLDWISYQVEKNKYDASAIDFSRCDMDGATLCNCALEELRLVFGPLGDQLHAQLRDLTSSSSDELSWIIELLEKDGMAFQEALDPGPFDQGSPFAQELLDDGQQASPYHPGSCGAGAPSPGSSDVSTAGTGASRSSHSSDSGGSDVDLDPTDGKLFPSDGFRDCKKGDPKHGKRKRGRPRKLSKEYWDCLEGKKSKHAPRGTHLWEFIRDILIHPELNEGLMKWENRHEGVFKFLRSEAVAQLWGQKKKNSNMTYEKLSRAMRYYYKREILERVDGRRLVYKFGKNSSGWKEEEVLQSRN
To be noted: protein: recombinant; tags: N-terminal GST; dsDNA, one strand shown. The essentials:
as §1

For another assay, the target named is CRX (Homo sapiens, UniProt O43186 1-299). The conditions noted are these: protein: recombinant; tags: N-terminal GST; dsDNA, one strand shown. The essentials:
as §1

For the next assay, the target named is ETV1 (Homo sapiens, UniProt P50549 1-477). To be noted: protein: recombinant; tags: N-terminal GST; dsDNA, one strand shown. In outline:
as §1

Chain of ETV1 (P50549 whole entry): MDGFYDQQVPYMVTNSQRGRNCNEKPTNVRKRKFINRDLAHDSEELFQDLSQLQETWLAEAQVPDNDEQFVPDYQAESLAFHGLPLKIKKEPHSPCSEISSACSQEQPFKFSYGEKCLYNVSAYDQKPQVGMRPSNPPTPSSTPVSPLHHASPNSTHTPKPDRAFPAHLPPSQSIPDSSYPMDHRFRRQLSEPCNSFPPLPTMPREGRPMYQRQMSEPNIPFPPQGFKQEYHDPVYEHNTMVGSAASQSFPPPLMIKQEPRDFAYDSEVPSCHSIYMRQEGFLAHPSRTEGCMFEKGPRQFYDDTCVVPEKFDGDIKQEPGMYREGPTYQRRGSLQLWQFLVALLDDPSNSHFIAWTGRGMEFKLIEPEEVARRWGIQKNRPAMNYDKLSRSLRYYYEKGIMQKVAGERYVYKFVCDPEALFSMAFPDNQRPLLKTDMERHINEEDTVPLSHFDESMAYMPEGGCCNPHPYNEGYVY
Chain of ELF4 (Q99607 whole entry): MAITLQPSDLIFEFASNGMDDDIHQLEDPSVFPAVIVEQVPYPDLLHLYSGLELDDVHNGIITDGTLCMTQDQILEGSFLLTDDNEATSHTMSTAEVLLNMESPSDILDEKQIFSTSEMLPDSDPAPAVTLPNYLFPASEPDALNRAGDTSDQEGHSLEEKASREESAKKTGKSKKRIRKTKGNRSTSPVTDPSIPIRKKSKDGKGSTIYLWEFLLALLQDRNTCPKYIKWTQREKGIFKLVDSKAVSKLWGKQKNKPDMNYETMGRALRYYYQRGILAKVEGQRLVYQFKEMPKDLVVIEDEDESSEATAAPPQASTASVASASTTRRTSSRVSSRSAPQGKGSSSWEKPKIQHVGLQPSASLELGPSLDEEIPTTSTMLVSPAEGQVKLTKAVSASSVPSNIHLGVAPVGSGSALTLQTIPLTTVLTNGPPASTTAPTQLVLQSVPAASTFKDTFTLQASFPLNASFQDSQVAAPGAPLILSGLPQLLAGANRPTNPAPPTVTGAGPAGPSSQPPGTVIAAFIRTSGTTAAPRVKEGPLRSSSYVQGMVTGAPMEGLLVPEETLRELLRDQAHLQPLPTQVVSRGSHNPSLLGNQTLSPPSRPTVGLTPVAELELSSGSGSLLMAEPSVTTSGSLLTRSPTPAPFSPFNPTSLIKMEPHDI
Chain of CRX (O43186 whole entry): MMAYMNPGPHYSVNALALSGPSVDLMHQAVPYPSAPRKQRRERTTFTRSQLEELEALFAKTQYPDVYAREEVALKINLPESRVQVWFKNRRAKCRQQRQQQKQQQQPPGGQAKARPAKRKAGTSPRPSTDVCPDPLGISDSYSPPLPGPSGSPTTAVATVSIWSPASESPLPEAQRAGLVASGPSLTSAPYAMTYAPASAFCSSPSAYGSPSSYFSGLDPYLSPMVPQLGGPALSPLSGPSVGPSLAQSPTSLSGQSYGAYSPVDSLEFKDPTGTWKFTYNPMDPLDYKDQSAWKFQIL
Chain of ETV5 (P41161 whole entry): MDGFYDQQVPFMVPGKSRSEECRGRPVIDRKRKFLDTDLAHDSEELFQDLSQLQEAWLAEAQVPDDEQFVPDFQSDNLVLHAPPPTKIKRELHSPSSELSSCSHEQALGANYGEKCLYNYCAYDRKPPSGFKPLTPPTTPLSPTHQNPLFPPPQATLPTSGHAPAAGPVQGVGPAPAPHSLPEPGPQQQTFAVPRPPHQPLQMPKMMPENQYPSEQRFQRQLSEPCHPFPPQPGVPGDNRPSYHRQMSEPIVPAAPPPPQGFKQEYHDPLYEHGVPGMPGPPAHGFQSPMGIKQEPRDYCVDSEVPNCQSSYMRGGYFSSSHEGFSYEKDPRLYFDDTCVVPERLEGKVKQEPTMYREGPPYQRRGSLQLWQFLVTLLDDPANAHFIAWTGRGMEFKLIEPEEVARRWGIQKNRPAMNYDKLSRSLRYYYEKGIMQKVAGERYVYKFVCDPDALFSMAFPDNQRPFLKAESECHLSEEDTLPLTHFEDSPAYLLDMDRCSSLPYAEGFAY

In the case of CTAAAA, the binding signal with FEV was 1.09 fold enrichment (6-mer frequency, TF over GST control); with ETV5, 1.16 fold enrichment (6-mer frequency, TF over GST control); with HSF1, 1.26 fold enrichment (6-mer frequency, TF over GST control); with SPIC, 1.25 fold enrichment (6-mer frequency, TF over GST control); in the assay with ELF4, 1.24 fold enrichment (6-mer frequency, TF over GST control); in the assay with ELK4, 1.21 fold enrichment (6-mer frequency, TF over GST control). In addition, the binding signal with ETV2 was 1.21 fold enrichment (6-mer frequency, TF over GST control); in the assay with ELF3 it was 1.12 fold enrichment (6-mer frequency, TF over GST control); with CRX, 1.4 fold enrichment (6-mer frequency, TF over GST control); in the assay with ETV1, 1.19 fold enrichment (6-mer frequency, TF over GST control).
As for ATTTTC, the binding signal in the assay with FEV is 1.35 fold enrichment (6-mer frequency, TF over GST control); with ETV5 it was 1.44 fold enrichment (6-mer frequency, TF over GST control); in the assay with HSF1, 2.04 fold enrichment (6-mer frequency, TF over GST control); with SPIC, 1.44 fold enrichment (6-mer frequency, TF over GST control); with ELF4 it was 1.64 fold enrichment (6-mer frequency, TF over GST control); with ELK4, 1.5 fold enrichment (6-mer frequency, TF over GST control). Besides, the binding signal was 1.63 fold enrichment (6-mer frequency, TF over GST control) in the assay with ETV2; 1.48 fold enrichment (6-mer frequency, TF over GST control) with ELF3; 1.67 fold enrichment (6-mer frequency, TF over GST control) with CRX; 1.4 fold enrichment (6-mer frequency, TF over GST control) with ETV1.
TACGTT: the binding signal with FEV was 1.35 fold enrichment (6-mer frequency, TF over GST control); with ETV5 it was 1.33 fold enrichment (6-mer frequency, TF over GST control); in the assay with HSF1, 1.24 fold enrichment (6-mer frequency, TF over GST control); with SPIC it was 1.47 fold enrichment (6-mer frequency, TF over GST control); in the assay with ELF4, 1.23 fold enrichment (6-mer frequency, TF over GST control); with ELK4 it was 1.29 fold enrichment (6-mer frequency, TF over GST control). For the same sequence, the binding signal was 1.27 fold enrichment (6-mer frequency, TF over GST control) in the assay with ETV2; 1.12 fold enrichment (6-mer frequency, TF over GST control) with ELF3; 1.34 fold enrichment (6-mer frequency, TF over GST control) in the assay with CRX; 1.29 fold enrichment (6-mer frequency, TF over GST control) with ETV1.
As to GTTAAT, the binding signal with FEV is 1.08 fold enrichment (6-mer frequency, TF over GST control); in the assay with ETV5, 1.17 fold enrichment (6-mer frequency, TF over GST control); with HSF1 it was 1.6 fold enrichment (6-mer frequency, TF over GST control); in the assay with SPIC, 1.11 fold enrichment (6-mer frequency, TF over GST control); with ELF4, 1.14 fold enrichment (6-mer frequency, TF over GST control); with ELK4, 1.05 fold enrichment (6-mer frequency, TF over GST control). The binding signal is 1.18 fold enrichment (6-mer frequency, TF over GST control) with ETV2; 1.09 fold enrichment (6-mer frequency, TF over GST control) with ELF3; 2.41 fold enrichment (6-mer frequency, TF over GST control) with CRX; 1 fold enrichment (6-mer frequency, TF over GST control) with ETV1.
With TGCGAA, the binding signal with FEV is 1.14 fold enrichment (6-mer frequency, TF over GST control); with ETV5 it was 1.23 fold enrichment (6-mer frequency, TF over GST control); with HSF1 it was 1.21 fold enrichment (6-mer frequency, TF over GST control); with SPIC it was 1.02 fold enrichment (6-mer frequency, TF over GST control); in the assay with ELF4, 1.21 fold enrichment (6-mer frequency, TF over GST control); with ELK4, 1.19 fold enrichment (6-mer frequency, TF over GST control). Besides, the binding signal with ETV2 is 1.18 fold enrichment (6-mer frequency, TF over GST control); with ELF3 it was 1.14 fold enrichment (6-mer frequency, TF over GST control); in the assay with CRX, 1.06 fold enrichment (6-mer frequency, TF over GST control); in the assay with ETV1 it was 1.19 fold enrichment (6-mer frequency, TF over GST control).
With CCCTGG, the binding signal is 1.08 fold enrichment (6-mer frequency, TF over GST control) with FEV; 1.09 fold enrichment (6-mer frequency, TF over GST control) with ETV5; 1.11 fold enrichment (6-mer frequency, TF over GST control) with HSF1; 1.25 fold enrichment (6-mer frequency, TF over GST control) with SPIC; 1.14 fold enrichment (6-mer frequency, TF over GST control) with ELF4; 1.21 fold enrichment (6-mer frequency, TF over GST control) in the assay with ELK4. Besides, the binding signal is 1.04 fold enrichment (6-mer frequency, TF over GST control) with ETV2; 1 fold enrichment (6-mer frequency, TF over GST control) with ELF3; 1.06 fold enrichment (6-mer frequency, TF over GST control) with CRX; 1.18 fold enrichment (6-mer frequency, TF over GST control) with ETV1.
As to ACTTAA, the binding signal with FEV is 1.15 fold enrichment (6-mer frequency, TF over GST control); with ETV5, 1.2 fold enrichment (6-mer frequency, TF over GST control); with HSF1, 1.67 fold enrichment (6-mer frequency, TF over GST control); in the assay with SPIC, 1.25 fold enrichment (6-mer frequency, TF over GST control); with ELF4, 1.19 fold enrichment (6-mer frequency, TF over GST control); in the assay with ELK4, 1.14 fold enrichment (6-mer frequency, TF over GST control). Besides, the binding signal with ETV2 is 1.16 fold enrichment (6-mer frequency, TF over GST control); with ELF3 it was 1.15 fold enrichment (6-mer frequency, TF over GST control); with CRX, 2.66 fold enrichment (6-mer frequency, TF over GST control); in the assay with ETV1, 1.25 fold enrichment (6-mer frequency, TF over GST control).
